# Measured values reported in ChEMBL document CHEMBL3988442, “University of Dundee, Small-Polar-MMV Screening Library” (2021).
# The whole screen tested about 48,000 compounds, of which about 13,000 (27%) showed an effect of 50% or more. The list shows a part of the results.
# System: Wolbachia pipientis
# Test: Anti-Wolbachia Cell-Based Screen
# Type: functional
# Set-up: scale not given: in the data most compounds retested in dose-response had high values
# Settings: 5 µM
row,SMILES,Percent Effect
1,CC(=O)N1Cc2nccn2CC(CNC(=O)c2ccnnc2)C1 (stereo unspecified),-11.54%
2,CC(=O)N1C[C@@H](c2ccsc2)[C@@H]2CN(Cc3ccccc3Cl)CC[C@@H]21,132.7%
3,CC(C)CN1C(=O)CO[C@@H]2CN(C(=O)NC(C)C)C[C@H]21,-9.204%
4,O=C(CCc1ccc(C(F)(F)F)cc1)N1CCCS1(=O)=O,-13.79%
5,COCCN1C[C@@H]2CN(S(=O)(=O)c3cccs3)C[C@@H]2C1=O,-21.25%
6,O=C(Cc1csc(-c2ccccc2)n1)N[C@@H](C(=O)O)c1ccccc1,112.5%
7,CNC(=O)c1ccc(N(C)C2CCC2)nn1,-0.7532%
8,Cc1nnc2n1CCN(C(=O)C(OC1CCCC1)c1ccccc1)C2 (stereo unspecified),0.08716%
9,O=C(CC1CCN(c2cccnn2)CC1)NC1CCOCC1,83.52%
10,COC(=O)CCNC(=O)c1nnn(-c2ccc(F)cc2)c1C1CC1,1.406%
11,CCOCC(=O)NCc1cc(C2CC2)n(C2CCCC2)n1,2.551%
12,Cc1cnc(C(=O)N2CCCCC2c2ccc(CN(C)C)cc2)cn1 (stereo unspecified),6.216%
13,COc1ccccc1-c1ncc(CN2C[C@@H](N(C)C)[C@H](C(C)C)C2)s1,-33.52%
14,Cc1ccc(CN2CCCn3nnc(COCCN(C)C)c3C2)s1.O=C(O)C(F)(F)F.O=C(O)C(F)(F)F,-14.16%
15,CN(C)Cc1ccccc1CN(C)C(=O)c1ccoc1,83.07%
16,CCS(=O)(=O)N(C)c1ccc(C(=O)N2CCCC(C)C2)cc1 (stereo unspecified),-1.245%
17,COC(=O)c1ccc(N2CCN(Cc3csc(C)n3)CC2)nn1,-1.977%
18,CCN(CC)c1ccc2ccc(C(=O)N(CCOC)CCOC)cn12.O=C(O)C(F)(F)F,4.611%
19,Cc1oncc1C(=O)N1CC[C@H]2[C@H](CO[C@@H]2CNS(C)(=O)=O)C1,-5.011%
20,CCOC(=O)N1CCC(Oc2ccc(C(F)(F)F)cn2)CC1,91.75%
21,CS(=O)(=O)NC1CCN(CCOCc2ccccc2)CC1,0.008163%
22,Cc1ccsc1C(=O)N1CC(C(=O)NCC2CC2)C2(CCOCC2)C1 (stereo unspecified),12.17%
23,COCc1ccc(C(=O)NS(=O)(=O)c2ccc3c(c2)CCC(=O)N3)cc1,-28.72%
24,C=C(C)CN(CC)C(=O)CN1CCCC1C(=O)N(C)C (stereo unspecified),1.656%

row,SMILES,Percent Effect
1,O=C(CNC(=O)c1c(F)cccc1Cl)Nc1ccc(F)cn1,-31.04%
2,Cn1ccc(C(=O)N2CCN(c3ncccn3)CC2)cc1=O,-7.771%
3,CC(=O)c1cccc(NC(=O)N2CCCCC2CN2CCCC2=O)c1 (stereo unspecified),-4.61%
4,CC(C)(NCc1ccc(C#N)cc1)c1ccc2c(c1)OCO2,0.339%
5,CCOCC1COCCC12CCN(C(=O)CS(C)(=O)=O)CC2 (stereo unspecified),-11.35%
6,Cl.N#Cc1cnc2ccccc2c1N1CCN(CCC(=O)O)CC1,-4.307%
7,CC(C)=CCN1CC2(CCN(C(=O)CCn3ccnc3C)CC2)CC1=O,86.66%
8,CNC(=O)c1cc2c(nc1NCC(C)C)CCN(S(=O)(=O)C1CC1)CC2,-0.7375%
9,CN(C)C[C@@H]1OC[C@H]2CN(Cc3ccoc3)CC[C@H]21.O=C(O)C(F)(F)F.O=C(O)C(F)(F)F,10.46%
10,CSc1ncccc1C(=O)N1C[C@H]2CC[C@@H]1CN(c1cnccn1)C2,-13.27%
11,CCCc1nnc2sc(C3CCS(=O)(=O)CC3)nn12,102.2%
12,CCNc1ncc(C(=O)NCCc2csc(CSC)n2)cn1,-1.673%
13,COCC(=O)N1CCN(c2ccc(C(=O)OC)cc2)CC1C (stereo unspecified),-2.487%
14,O=S1(=O)COCCN1Cc1ccc(F)c(C(F)(F)F)c1,116.1%
15,CC(=O)N1CCN([C@@H]2CCC[C@@H](NC(=O)c3cccnc3)[C@H]2O)CC1,122.9%
16,COc1cc(C(C)=O)ccc1SCC(=O)Nc1ccccn1,-8.38%
17,CCc1nc(CN(C)CC2CCN(CCO)CC2)no1,-13.45%
18,CN(C)CCN(C)c1ccc(-c2nc(COc3ccccc3)no2)cn1,-2.014%
19,CN(C(=O)c1cnc(N2CCOCC2)nc1)C1Cc2ccccc2C1,-2.733%
20,Cc1nc(NC2CCCC2)cc(C2CCN2c2ncccn2)n1 (stereo unspecified),84.97%
21,COC(=O)CN(C(=O)c1ccc(Cl)o1)c1cccc(F)c1,-9.604%
22,COCCN1CCN(Cc2cccc(C(N)=O)c2)CC1C (stereo unspecified),5.406%
23,O=C(O)C(F)(F)F.O=c1ccc2c([nH]1)CCC(NCc1ccc3c(c1)OCO3)C2 (stereo unspecified),106.8%
24,N[C@H]1CN(C(=O)CCC(F)(F)F)C[C@@H]1c1ccccc1,7.576%

row,SMILES,Percent Effect
1,Cc1ccc(C)c2c1NC(=O)C2CC(=O)O (stereo unspecified),5.742%
2,COc1ccc(NC(=O)CCSc2ccc3nncn3n2)c(OC)c1,100.6%
3,Fc1ccc(-c2cc(NCCC3CCOC3)n3nccc3n2)cc1 (stereo unspecified),40.16%
4,O=C(CN1C=Nc2ccccc2S1(=O)=O)NCCc1cccs1,3.571%
5,NCC1Cn2nnc(-c3cccc(F)c3)c2CO1 (stereo unspecified),-2.933%
6,N#CCCN(CC1CCOC1)Cn1ccc(-c2cccs2)n1 (stereo unspecified),-0.2132%
7,CC(=O)N1CCCC1c1cc(N2CCN(CC(C)(C)C)CC2)cc(C)n1 (stereo unspecified),123.3%
8,O=C(Nc1nnc(N2CCCCC2)[nH]1)c1cccs1,3.867%
9,Cc1cc(C)n(CC2(CNC(=O)C(c3ccccc3C)N(C)C)CC2)n1 (stereo unspecified),-3.627%
10,COc1ccc(CC(=O)N2CCCCC2Cn2cc(C)cn2)cc1F (stereo unspecified),102.6%
11,CC(=O)N1CCC(NC2(Cc3cc(CC(C)C)on3)COC2)CC1,8.31%
12,CC1c2ncc(CN3CCN(C)CC3)n2CCN1Cc1ccccn1.O=C(O)C(F)(F)F.O=C(O)C(F)(F)F.O=C(O)C(F)(F)F.O=C(O)C(F)(F)F (stereo unspecified),110.4%
13,CN1CC(=O)N(C2CCNCC2)Cc2c(NCC(C)(C)C)ncnc21,106.7%
14,Cc1ccc(=O)n(CC2(O)CCN(Cc3ccoc3)CC2)n1,91.7%
15,O=C(O)C(F)(F)F.O=C(c1ccncc1)N1CCCn2nnc(COCCO)c2C1,26.37%
16,Cn1ccc2c(cnc3nc(-c4ccncc4)nn32)c1=O,109.5%
17,CS(=O)(=O)N1CCN(c2ccnc(N3CCCCC3)n2)CC1,0.3412%
18,CCC(NC(=O)c1ccc(OC)nn1)c1nc(C(F)(F)F)cs1 (stereo unspecified),-7.754%
19,CN(C)C(=O)Cn1ccc2cc(NC(=O)N3CCOCC3)ccc21,-7.307%
20,CNS(=O)(=O)CC(=O)N(Cc1ccsc1)c1ccccc1,7.339%
21,CSCCc1n[nH]c2c1CN(S(=O)(=O)c1c(C)nn(C)c1C)CC2,-3.086%
22,CSc1[nH]nc(NC(=O)c2ccccc2)c1C#N,100.8%
23,CCSCCNC(=O)C(c1cccc(C)c1)N(C)C (stereo unspecified),-29.39%
